The assay relates to Scedosporium aurantiacum CBS 136046. Description: growth inhibition relative to DMSO control (OD600); higher = more antifungal activity, active = 80 or more; extreme values may be limits of the assay. The note with it: 5 µM; 72 h; 37 °C.
For the compound `CC1CN(c2ncnc3c2c(-c2ccccc2)cn3-c2ccc(F)cc2)CC(C)O1` (stereo not drawn), the growth inhibition is 20.4% (inactive).
With `O=C1c2cccc3cccc(c23)C(=O)N1CC1CO1` (stereo not drawn), the growth inhibition is 19.8% (inactive).
The result for `N#C/C(=C1/SC[C@H](c2ccc(Cl)cc2Cl)S1)n1ccnc1` reads 85.6% (active).
The result for `CN(C(=O)C1(c2ccc(Cl)cc2)CCC1)c1ccccc1` reads 13.9% (inactive); that for `Cn1cncc1[C@@](N)(c1ccc(Cl)cc1)c1ccc2c(c1)c(-c1cccc(Cl)c1)cc(=O)n2C`, 11.3% (inactive); that for `CCC(C)n1ncn(-c2ccc(N3CCN(c4ccc(OCC5COC(Cn6cncn6)(c6ccc(Cl)cc6Cl)O5)cc4)CC3)cc2)c1=O` (stereo not drawn), 57.2% (inactive).
Turning to `Cc1nc(N(C)C(=O)Cc2ccc(-c3ccccn3)cc2)sc1S(N)(=O)=O`, the growth inhibition is 4.79% (inactive).
To `COc1ccc2cc3[n+](cc2c1OCCN(CCn1cncn1)Cc1ccc(F)cc1F)CCc1cc2c(cc1-3)OCO2` belongs 2.66% (inactive); to `CC1=C(/C=C/C(C)=C/C=C/C(C)=C/C(=O)Nc2ccc(O)cc2)C(C)(C)CCC1`, 14.5% (inactive); to `O=c1[nH]cnc2c1ncn2[C@H]1CC[C@@H](CO)O1`, 10.6% (inactive).
The result for `Oc1cc(-c2cccc3ccccc23)[nH]n1` reads 7.34% (inactive); that for `COc1ccc2sc3c(c2c1)NC(C)CNC3=O` (stereo not drawn), 7.39% (inactive); that for `CN(C)CC(=O)Nc1ccc2[nH]c(=O)c3ccccc3c2c1`, 6.77% (inactive).
To `C[C@@H](NC(=O)c1ccccc1-c1ccccc1)B(O)O` belongs 0.688% (inactive); to `O=S(=O)(NCB(O)O)c1ccc(-c2nnn[nH]2)cc1C(F)(F)F`, 13.6% (inactive); to `CCc1ccc(C2CC(C(F)(F)F)n3ncc(C(=O)NCc4ccc(OC)cc4)c3N2)cc1` (stereo not drawn), 34.5% (inactive).
On to `C[C@@H]1O[C@@H]1P(=O)(O)O`, for which the growth inhibition was 3.95% (inactive).
To `COc1cc2c(O)c3c(c(-c4ccc5c(c4)OCO5)c2cc1OC)C(=O)OC3` belongs 25% (inactive).
To `N[C@H]1CCC[C@H]1C(=O)O` belongs 4.68% (inactive).
Consider `Fc1ccc2c(/C=C/c3nnn[nH]3)c[nH]c2c1`, for which the growth inhibition is 4.45% (inactive).
As for `O=[N+]([O-])c1cn2c(n1)OC[C@@H](OCc1ccc(OC(F)(F)F)cc1)C2`, the growth inhibition is 11.2% (inactive).
To `Oc1c(C(Nc2nc3ccccc3s2)c2ccc(OC(F)F)cc2)ccc2cccnc12` (stereo not drawn) belongs 12% (inactive); to `Cc1cccc(C)c1C(=O)Nc1nc(-c2ccccn2)cc2ccccc12`, 26.2% (inactive).

These data come from the supplement of paper PMC9897528.
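Note: conidia screened in RPMI 1640 medium under 5% CO2, growth read by spectrophotometer, medium with 0.5% DMSO serving as the untreated reference.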
